Several values for one entry are separate records, joined by “and”; a condition that tells them apart may be missing. Equal values may be shown once. Screen size: about 5,500 compounds; about 2,000 (36%) were called active. About 18% were inconclusive and are not listed. Cut-off read from the data, not from the text of the source: active = normalized growth mostly below about 0.91 (no sharp cut-off); inconclusive = no clear call, values can overlap the other calls; inactive = mostly above about 0.92. Some of the results follow.
Test: chemical genetic growth profiling, strain panel (AID 1159580);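 note: tested at 20 µM; growth read once vehicle control cultures reached saturation at 30 °C; 1 = growth at the plate median or of vehicle wells; lower values mean less growth of the strain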
Details: S. cerevisiae deletion strains, growth OD

Measured: normalized growth

CC1=C2C(O)C(=O)OC3CC4C(C)(C)C(=O)C=C[C@]4(C)C(CC1)[C@]23C (stereo partly specified)
inactive: locus YAL021C, strain ccr4, stronger effect = lower value 1.01 | locus YAL026C, strain drs2, stronger effect = lower value 1.02 | locus YAL030W, strain snc1, stronger effect = lower value 1.01 | locus YBL061C, strain skt5, stronger effect = lower value 1.01 | locus YBR009C, strain hhf1, stronger effect = lower value 1 | locus YBR021W, strain FUR4, stronger effect = lower value 0.994 | locus YBR023C, strain chs3, stronger effect = lower value 1.02 | locus YBR171W, strain sec66, stronger effect = lower value 1.01 | locus YBR229C, strain ROT2, stronger effect = lower value 1.02 | locus YBR231C, strain swc5, stronger effect = lower value 1 | locus YBR279W, strain paf1, stronger effect = lower value 1 | locus YCL011C, strain gbp2, stronger effect = lower value 1.01 | locus YCL016C, strain dcc1, stronger effect = lower value 1.01 | locus YCL029C, strain bik1, stronger effect = lower value 1 | locus YCL061C, strain MRC1, stronger effect = lower value 1 | locus YCL069W, strain vba3, stronger effect = lower value 1 | locus YCR088W, strain abp1, stronger effect = lower value 1.01 | locus YDL005C, strain med2, stronger effect = lower value 1.02 | locus YDL035C, strain GPR1, stronger effect = lower value 1.03 | locus YDL040C, strain nat1, stronger effect = lower value 1.01 | locus YDL074C, strain BRE1, stronger effect = lower value 1.07 | locus YDL101C, strain DUN1, stronger effect = lower value 1.04 | locus YDL134C, strain PPH21, stronger effect = lower value 1.04 | locus YDL185W, strain tfp1, stronger effect = lower value 1.02 | locus YDL192W, strain arf1, stronger effect = lower value 1.02 | locus YDR001C, strain nth1, stronger effect = lower value 1 | locus YDR069C, strain doa4, stronger effect = lower value 1.02 | locus YDR101C, strain arx1, stronger effect = lower value 0.99 | locus YDR137W, strain rgp1, stronger effect = lower value 1.12 | locus YDR159W, strain sac3, stronger effect = lower value 1.03 | locus YDR162C, strain NBP2, stronger effect = lower value 1.04 | locus YDR195W, strain ref2 0.986 | locus YDR297W, strain sur2, stronger effect = lower value 1.02 | locus YDR318W, strain mcm21, stronger effect = lower value 1.02 | locus YDR334W, strain swr1, stronger effect = lower value 1 | locus YDR335W, strain msn5, stronger effect = lower value 1 | locus YDR388W, stronger effect = lower value 1.02 | locus YDR392W, strain spt3, stronger effect = lower value 1.03 | locus YDR502C, strain sam2, stronger effect = lower value 1.04 | locus YEL003W, strain gim4, stronger effect = lower value 1 | locus YEL037C, strain rad23, stronger effect = lower value 1 | locus YEL061C, strain CIN8 (second series), stronger effect = lower value 1.01 | locus YER015W, strain faa2, stronger effect = lower value 1.01 | locus YER016W, strain bim1, stronger effect = lower value 1.02 | locus YER110C, stronger effect = lower value 1.02 | locus YER111C, strain swi4, stronger effect = lower value 1.02 | locus YER155C, strain BEM2 (second series), stronger effect = lower value 1.01 | locus YER155C, strain BEM2, stronger effect = lower value 1 | locus YER167W, strain BCK2, stronger effect = lower value 1 | locus YFR010W, strain ubp6, stronger effect = lower value 1.01 | locus YGL078C, strain dbp3, stronger effect = lower value 1.05 | locus YGL086W, strain mad1, stronger effect = lower value 1.01 | locus YGL167C, strain pmr1, stronger effect = lower value 1.02 | locus YGL173C, strain kem1, stronger effect = lower value 1.03 | locus YGL227W, strain vid30, stronger effect = lower value 1.01 | locus YGL240W, strain doc1, stronger effect = lower value 1 | locus YGL248W, strain PDE1, stronger effect = lower value 1.02 | locus YGL253W, strain hxk2, stronger effect = lower value 1.02 | locus YGR078C, strain PAC10, stronger effect = lower value 1.05 | locus YGR135W, strain pre9, stronger effect = lower value 1.07 | locus YGR252W, strain gcn5, stronger effect = lower value 1.13 | locus YHR013C, strain ard1, stronger effect = lower value 1.04 | locus YHR027C, strain rpn1, stronger effect = lower value 1.02 | locus YHR030C, strain SLT2, stronger effect = lower value 1.01 and 1.04 | locus YHR079C, strain IRE1 (second series), stronger effect = lower value 1.01 | locus YHR079C, strain IRE1, stronger effect = lower value 1.02 | locus YHR094C, strain hxt1, stronger effect = lower value 1.01 | locus YHR129C, strain ARP1, stronger effect = lower value 1.02 | locus YHR142W, strain chs7, stronger effect = lower value 1.01 | locus YHR200W, strain rpn10, stronger effect = lower value 1.02 | locus YIL066C, strain RNR3, stronger effect = lower value 1.02 | locus YIL073C, strain SPO22, stronger effect = lower value 1.06 | locus YIL125W, strain kgd1, stronger effect = lower value 0.995 | locus YIR030C, strain dcg1, stronger effect = lower value 1.02 | locus YJL092W, strain hpr5, stronger effect = lower value 1 | locus YJL095W, strain BCK1 (second series), stronger effect = lower value 1.01 | locus YJL095W, strain BCK1, stronger effect = lower value 1.07 and 1.03 | locus YJL115W, strain asf1, stronger effect = lower value 1.01 | locus YJL129C, strain trk1, stronger effect = lower value 1.03 | locus YJL134W, strain LCB3, stronger effect = lower value 1.01 | locus YJL154C, strain vps35, stronger effect = lower value 1.02 | locus YJL164C, strain tpk1, stronger effect = lower value 1.01 | locus YJL166W, strain qcr8, stronger effect = lower value 1.01 | locus YJL168C, strain set2, stronger effect = lower value 1.02 | locus YJL187C, strain SWE1 (second series), stronger effect = lower value 1.05 | locus YJL187C, strain SWE1, stronger effect = lower value 1.01

Source: PubChem BioAssay AID1159580 (chemical genetic matrix, 2015)
